Drawing on the supplement of paper PMC10849652, this text covers log2 fold change for five targets.

About 8,800 targets were measured; listed, in parts, are those with a hit and a random draw of the rest. About 0.5% of all pairs of compound and target were hits.

Experiment in all cases: log2 fold change, soluble protein after heating vs DMSO (PISA); higher = thermal stabilisation; K562 lysate, 10 uM; active = over 0.2 and 3.5 SD of the protein, either way, in both replicates (recomputed)
Compound in one experiment: Cc1nc(Nc2ncc(C(=O)Nc3c(C)cccc3Cl)s2)cc(N2CCN(CCO)CC2)n1 [dasatinib]
The method in brief:
(§1)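 K562 pellets were dounce-homogenised in PBS pH 7.4 with 1 mM MgCl2, and the crude extract at 1 mg/mL protein was treated with 10 μM compound for 30 min. Aliquots were heated for 3 min across 48°C-58°C, pooled, and brought to 0.5% NP-40 at 4°C; soluble protein was the supernatant after 21,000xg for 90 min. Soluble protein was quantified by TMTpro 16plex LC-MS/MS with channel sums equalised, and reported as log2 fold change in thermal stability against DMSO controls, with values from duplicates.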

Compound in experiment [1]: Cn1cc(-c2ccc3c(c2)CCN3C(=O)Cc2cccc(C(F)(F)F)c2)c2c(N)ncnc21
The method in brief:
as §1

Compound in experiment [2]: NC1(c2ccc(-c3nc4ccn5c(=O)[nH]nc5c4cc3-c3ccccc3)cc2)CCC1
An outline of the steps: as §1

Compound in experiment [3]: NCC(=O)Nc1ccc(-n2nc(C(F)(F)F)cc2-c2ccc3c(ccc4ccccc43)c2)cc1
The method in brief:
as §1

Compound in another experiment: O=C(CCCCCCC(=O)Nc1ccccc1)NO [vorinostat]
The method in brief: as §1

Compound in the next experiment: O=C(O)c1ccc2c(c1)nc(Nc1cccc(Cl)c1)c1ccncc12 [silmitasertib]
An outline of the steps:
as §1

Compound in the next experiment: c1cn2cc(-c3ccc4cn[nH]c4c3)nc(Nc3ccc(N4CCOCC4)cc3)c2n1 [entospletinib]
The method in brief:
as §1

Compound in the next experiment: Cc1cn(-c2cc(NC(=O)c3ccc(C)c(Nc4nccc(-c5cccnc5)n4)c3)cc(C(F)(F)F)c2)cn1 [nilotinib]
The method in brief:
as §1

Compound in experiment [4]: Cc1nc(Nc2n[nH]c3c2CN(C(=O)N[C@H](CN(C)C)c2ccccc2)C3(C)C)c2sccc2n1
The method in brief: as §1

Compound in experiment [5]: Cc1ncc(-c2ccnc(Nc3ccc(S(C)(=O)=O)cc3)n2)n1C(C)C
An outline of the steps:
as §1

Compound in another experiment: Cn1cncc1[C@@](N)(c1ccc(Cl)cc1)c1ccc2c(c1)c(-c1cccc(Cl)c1)cc(=O)n2C [tipifarnib]
The method in brief: as §1

Compound in experiment [6]: NC(=O)c1cnc(N[C@@H]2CCCC[C@@H]2N)nc1Nc1cccc(-n2nccn2)c1
The method in brief:
as §1

Compound in a further experiment: Cn1cc(CNCC2CCN(c3ncc(C(=O)NO)cn3)CC2)c2ccccc21 [quisinostat]
An outline of the steps:
as §1

Compound in experiment [7]: NC(=O)Nc1cc(-c2cccc(F)c2)sc1C(=O)N[C@H]1CCCNC1
The method in brief:
as §1

Compound in experiment [8]: O=C1NC(=O)C(c2cnc3ccccn23)=C1c1cn2c3c(cc(F)cc13)CN(C(=O)N1CCCCC1)CC2
The method in brief:
as §1

Chain of UniProt Q8IUH5 (Q8IUH5 whole entry, looked up): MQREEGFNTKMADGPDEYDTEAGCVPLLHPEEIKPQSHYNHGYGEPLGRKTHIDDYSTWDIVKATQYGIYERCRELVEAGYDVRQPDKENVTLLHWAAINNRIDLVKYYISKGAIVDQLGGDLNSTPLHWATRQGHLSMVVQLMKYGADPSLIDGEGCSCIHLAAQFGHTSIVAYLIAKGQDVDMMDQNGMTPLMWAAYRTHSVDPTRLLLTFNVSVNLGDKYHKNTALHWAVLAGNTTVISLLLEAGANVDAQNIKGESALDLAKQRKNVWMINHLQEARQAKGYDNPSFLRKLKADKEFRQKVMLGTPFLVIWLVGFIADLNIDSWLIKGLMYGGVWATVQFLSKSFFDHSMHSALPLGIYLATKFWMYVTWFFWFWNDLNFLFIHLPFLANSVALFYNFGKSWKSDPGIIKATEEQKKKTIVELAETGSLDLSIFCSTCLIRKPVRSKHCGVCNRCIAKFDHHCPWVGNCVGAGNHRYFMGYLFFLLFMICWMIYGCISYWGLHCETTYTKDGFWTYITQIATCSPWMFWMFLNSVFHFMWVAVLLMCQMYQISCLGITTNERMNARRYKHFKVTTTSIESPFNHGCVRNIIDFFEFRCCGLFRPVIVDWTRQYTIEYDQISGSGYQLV
Chain of UniProt P58557 (P58557 whole entry, looked up): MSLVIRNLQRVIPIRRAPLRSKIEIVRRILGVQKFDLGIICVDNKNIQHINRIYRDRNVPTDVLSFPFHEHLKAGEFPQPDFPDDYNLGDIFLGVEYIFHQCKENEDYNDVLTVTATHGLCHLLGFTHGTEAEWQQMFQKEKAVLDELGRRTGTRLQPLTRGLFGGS
Chain of UniProt Q6WRX3 (Q6WRX3 whole entry, looked up): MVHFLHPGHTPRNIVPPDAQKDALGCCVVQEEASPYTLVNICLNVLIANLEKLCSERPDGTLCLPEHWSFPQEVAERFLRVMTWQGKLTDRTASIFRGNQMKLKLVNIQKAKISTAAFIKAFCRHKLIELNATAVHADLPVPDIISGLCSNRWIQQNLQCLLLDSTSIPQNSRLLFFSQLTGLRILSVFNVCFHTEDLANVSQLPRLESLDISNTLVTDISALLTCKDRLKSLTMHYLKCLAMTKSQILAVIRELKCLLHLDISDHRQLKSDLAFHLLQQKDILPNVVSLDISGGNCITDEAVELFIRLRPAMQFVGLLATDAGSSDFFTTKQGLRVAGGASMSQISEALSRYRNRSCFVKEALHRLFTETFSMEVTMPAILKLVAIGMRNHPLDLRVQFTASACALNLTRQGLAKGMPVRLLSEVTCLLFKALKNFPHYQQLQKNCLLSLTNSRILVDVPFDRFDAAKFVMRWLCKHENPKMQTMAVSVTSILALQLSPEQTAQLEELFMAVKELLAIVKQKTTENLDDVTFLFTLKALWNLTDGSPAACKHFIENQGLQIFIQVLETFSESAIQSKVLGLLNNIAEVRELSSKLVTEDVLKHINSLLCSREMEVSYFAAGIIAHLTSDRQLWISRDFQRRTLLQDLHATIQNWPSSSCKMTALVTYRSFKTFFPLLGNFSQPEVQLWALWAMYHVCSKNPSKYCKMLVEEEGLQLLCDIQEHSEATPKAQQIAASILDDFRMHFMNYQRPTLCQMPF
Chain of UniProt P40337 (P40337 whole entry, looked up): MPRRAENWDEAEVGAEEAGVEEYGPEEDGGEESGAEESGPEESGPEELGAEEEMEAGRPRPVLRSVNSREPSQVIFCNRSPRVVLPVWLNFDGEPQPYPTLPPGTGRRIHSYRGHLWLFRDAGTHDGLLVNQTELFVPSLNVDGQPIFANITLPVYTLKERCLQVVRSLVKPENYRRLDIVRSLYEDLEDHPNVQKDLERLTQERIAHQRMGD
Chain of UniProt Q96K21 (Q96K21 whole entry, looked up): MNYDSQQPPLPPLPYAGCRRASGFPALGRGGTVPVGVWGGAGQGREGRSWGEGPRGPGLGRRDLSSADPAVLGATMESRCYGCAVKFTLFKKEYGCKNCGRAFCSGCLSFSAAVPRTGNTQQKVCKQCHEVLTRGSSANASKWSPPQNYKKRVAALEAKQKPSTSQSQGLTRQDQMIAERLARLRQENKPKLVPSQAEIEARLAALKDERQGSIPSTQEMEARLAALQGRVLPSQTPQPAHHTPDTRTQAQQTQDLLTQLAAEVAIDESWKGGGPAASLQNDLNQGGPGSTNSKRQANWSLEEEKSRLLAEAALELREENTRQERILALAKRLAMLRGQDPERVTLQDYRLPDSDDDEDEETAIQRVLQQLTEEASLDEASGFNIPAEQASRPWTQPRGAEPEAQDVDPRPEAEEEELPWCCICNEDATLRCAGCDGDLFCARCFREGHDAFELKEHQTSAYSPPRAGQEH

As for YBEY (UniProt P58557), the log2 fold change with dasatinib is 0.067 (inactive); in experiment [1], -0.083 (inactive); in [2], 0.044 (inactive); in [3] it was 0.035 (inactive); in the experiment with vorinostat, -0.136 (inactive); with silmitasertib it was 0.063 (inactive). In the experiment with entospletinib, the log2 fold change is 0.029 (inactive).
ZYG11A (UniProt Q6WRX3): the log2 fold change with nilotinib is 0.151 (inactive); in experiment [4], -0.077 (inactive); in experiment [5], -0.227 (inactive); with tipifarnib it was -0.124 (inactive); in [6] it was 0.085 (inactive); in experiment [2] it was -0.068 (inactive). The log2 fold change with vorinostat was 0.719 (active); with silmitasertib, 0.17 (inactive).
As for VHL (UniProt P40337), the log2 fold change is -0.01 (inactive) in the experiment with nilotinib; 0.04 (inactive) in [4]; 0 (inactive) with dasatinib; -0.056 (inactive) in [5]; 0.079 (inactive) in experiment [1]; -0.056 (inactive) with quisinostat. Further, the log2 fold change with tipifarnib is 0.022 (inactive); in [7], 0.077 (inactive); in experiment [2], 0.04 (inactive); in experiment [3], 0.015 (inactive); in the experiment with vorinostat, -0.289 (inactive); with silmitasertib, -0.038 (inactive). Further, the figures for the log2 fold change (in experiment [8]; with entospletinib) were -0.011 (inactive) and -0.001 (inactive), respectively.
As for ZFYVE19 isoform 3 (UniProt Q96K21), the log2 fold change in experiment [6] is -0.002 (inactive).
As for ZDHHC17 (UniProt Q8IUH5), the log2 fold change in the experiment with nilotinib was -0.164 (inactive); in experiment [4] it was 0.039 (inactive); with dasatinib, -0.096 (inactive); in experiment [5], -0.115 (inactive); in experiment [1], -0.028 (inactive); in the experiment with quisinostat, 0.045 (inactive). Besides, the log2 fold change is 0.118 (inactive) with tipifarnib; -0.118 (inactive) in [7]; -0.047 (inactive) in [6]; 0.065 (inactive) in experiment [3]; -0.067 (inactive) in experiment [8]; 0.009 (inactive) with entospletinib.
